# An excerpt weighted towards active compounds, which were near 11% of everything screened.
# HCV inhibitor: qHTS Assay for Inhibitors of Hepatitis C Virus (HCV). Huh7.5.1 HCVcc-Cre infection, luciferase reporter, 44 h. Potency, µM (series often up to 41.8 µM), for inactives: at the top dose activity change, negative = inhibition, usual class: inhibitors. actives 3.4% (n = 340,000). AID 651820, 2012
#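 Cells seeded at 1,000/well and cultured 4 h, then compounds added followed by HCVcc-Cre virus (~0.5 moi). After 44 h further culture, luciferase substrate was added, plates held 15 min at room temperature, and luminescence read for 15 sec.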
# AMA1-RON2 inh: qHTS for Inhibitors of AMA1-RON; Towards Development of Antimalarial Drug Lead: Primary Screen. actives 0.2% (n = 360,000). AlphaScreen AMA1-biotinylated RON2 peptide binding. Plasmodium falciparum AMA1 (3D7) - RON2 peptide interaction. Potency, µM (highest dose often 58.2 µM), without a hit: at the top dose activity change, negative = inhibition, most hits filed as inhibitors. AID 720542, 2013;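 note: 0% = vehicle wells and -100% = peptide control; nearly all actives have a fitted effect of over 45% in size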
#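 AMA1 (3D7) with his tag at 25 nM final met compounds first, then biotinylated RON2 peptide at 25 nM; detection used donor plus acceptor beads, 10 µg/mL apiece, read by AlphaScreen after 30 min at room temperature.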
# Pf growth 48h: Primary qHTS for delayed death inhibitors of the malarial parasite plastid, 48 hour incubation; P. falciparum luciferase growth in erythrocytes, 48 h; actives 5.9% (n = 310,000); AID 504832, 2011; Potency, µM (series often up to 28.7 µM), for inactives: at the highest dose activity change, negative = inhibition, most hits filed as inhibitors
#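 Luminescence readout; reporter = integrated firefly luciferase in P. falciparum. RBC culture at 2% hematocrit, 0.1% parasitemia final, 37 C/5% CO2; decreased signal taken as growth inhibition.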
# Pf growth 96h: Primary qHTS for delayed death inhibitors of the malarial parasite plastid, 96 hour incubation. P. falciparum luciferase reporter growth, 96 h. Potency, µM (highest dose often 28.7 µM), without a hit: top-dose activity change, negative = inhibition, most hits filed as inhibitors. actives 6.9% (n = 320,000). AID 504834, 2011
#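 Parasite growth measured via integrated firefly luciferase reporter in P. falciparum. Infected erythrocytes at 2% hematocrit, 0.05% parasitemia final were treated 96 hours at 37 C under 5% CO2, and luminescence was read.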
# * = called active by the depositor; u = inconclusive; x = not tested or not shown; [ ] = another dose, or the depositor's remark. Calls come from the whole dose curve; as a rule, active = well fitted curve in the direction sought with a large enough effect; inconclusive = small, poorly fitted or top-dose-only effect, or another doubt; inactive = no such curve, though single readings can be large; an effect the other way counts as inactive or inconclusive. Unless noted, % is set by controls: 0 for no effect and ±100 for the full control effect; potency is the fitted concentration of half-maximal effect.
SMILES,HCV inhibitor,AMA1-RON2 inh,Pf growth 48h,Pf growth 96h
CN(C)S(=O)(=O)c1ccc(Cl)c(NC(=O)CSc2nc3c(cc2C#N)C(=O)CC(C)(C)C3)c1,-6%,5%,u,u
Cc1ccc(S(=O)(=O)N2CCCC2CNC(=O)c2ccc(F)c(F)c2)cc1 (stereo not drawn),u,-9%,10µM*,u
Cc1ccc(NC(=O)CN2CCC(Cc3ccccc3)CC2)cc1S(=O)(=O)N(C)C,11µM*,u,u,u
COC(=O)c1c(NC(=O)c2c(-c3ccccc3Cl)noc2C)sc2c1CCC2,-3%,-18%,x,2.1µM*
COc1ccc(/C=C/c2nc3ccccc3n2C)cc1,u,0%,86%,20%
Cc1ccc(S(=O)(=O)NC(CC(C)C)C(=O)N2CCN(C/C=C/c3ccccc3)CC2)cc1 (stereo not drawn),11µM*,-1%,8.3µM*,u
COc1ccc(NC(=O)c2cc3c([nH]c4ccccc43)c(C)n2)cc1,u,126%,u,9.3µM*
COc1ccc(C(c2nnnn2CCc2ccccc2)N2CCN(C3CCCC3)CC2)cc1OC (stereo not drawn),2%,-13%,-19%,0.59µM*
COc1ccccc1/C=C/C(=O)N1CCN(S(=O)(=O)c2cccs2)CC1,-21%,-10%,x,x
O=C(NCCCN1CCOCC1)c1ccc(Sc2ccc(Br)cc2)c([N+](=O)[O-])c1,u,2%,3%,15µM*
CCN(CC)CCOC(=O)c1ccc(N/C=C(/C#N)c2nc(-c3cc4ccccc4oc3=O)cs2)cc1,3%,-11%,0.083µM*,0.15µM*
O=C(Cc1cccc2ccccc12)Nc1c(F)cccc1F,5%,4%,22%,37%
O=C(O)c1cccc(N/N=C/c2sc(N3CCOCC3)nc2-c2ccccc2)c1,5%,5%,u,5.2µM*
CCOc1ccc2c(C)cc(=O)oc2c1OCC,-8%,5%,u,39%
CCc1nnc(NS(=O)(=O)c2ccc(NC(=O)c3ccc(Cl)cc3)cc2)s1,24%,-12%,u,u
O=C(O)c1ccc(-c2sc(Nc3ccccc3)n[n+]2-c2ccccc2)cc1,u,-7%,43%,-23%
Cc1ccc(C(O)Cn2cc([N+](=O)[O-])nc2C)cc1 (stereo not drawn),4%,0%,2.6µM*,-1%
Cc1cccc(-n2ncc3c2CCCC3NC(=O)C2=CC(=O)CC(C)(C)O2)c1C (stereo not drawn),7.1µM*,16%,-30%,-29%
Cn1cc(Cl)cc(C(=O)Nc2ccccc2)c1=O,1%,6%,100%,119%
CCOC(=O)CC1(C)NC(=O)c2c(C)sc(C(=O)OCC)c2N1 (stereo not drawn),-8%,8%,0%,27%
CC(=O)c1ccc(N2CCN(c3ccc(S(=O)(=O)NCCN(C)C)cc3[N+](=O)[O-])CC2)cc1,u,-5%,u,u
CC(=O)c1cccc(NC(=O)N2CCCC2C(=O)NCc2ccc3c(c2)OCO3)c1 (stereo not drawn),-6%,-20%,u,13µM*
Cc1oc2c(C)c3oc(=O)c(CCC(=O)NCCN4CCOCC4)c(C)c3cc2c1C,u,-2%,-3%,u
COC(=O)C1=C(C)NC2=C(C(=O)CC(C)(C)C2)C1c1cn(Cc2ccc(Br)cc2)nc1-c1ccccc1 (stereo not drawn),u,18%,13µM*,u
CN1CCN(c2ccc(NC(=O)C(C)(c3ccccc3)c3ccccc3)cc2)CC1,u,7%,13µM*,u
SMILES,HCV inhibitor,AMA1-RON2 inh,Pf growth 48h,Pf growth 96h
O=S1(=O)CCOCCCN1Cc1ccccc1,0%,7%,36%,72%
Cc1cc(C)n2nc(SCC(=O)N3CCN(c4ccc(F)cc4)CC3)nc2n1,8%,-3%,u,6.6µM*
COc1ccc(CN(C)C(=O)c2ccc(NS(=O)(=O)c3ccc(F)cc3)cc2)c(OC)c1OC,-28%,7%,u,u
CC(C)N(Cc1ccccc1)C(=O)CN1C(=O)COc2ccc(S(=O)(=O)NC3CCCC3)cc21,7%,-8%,5.2µM*,u
CCOC(=O)NC(O)C(=O)c1ccc(F)cc1 (stereo not drawn),13%,-4%,-18%,u
COCC1CCN(Cc2nc(-c3cccs3)no2)C1 (stereo not drawn),6%,6%,-1%,u
O=C(CSc1nc2c(c(C(F)(F)F)n1)CCc1ccccc1-2)NCc1ccccc1,-5%,2%,-11%,21%
